Screening data (PubChem BioAssay)
The list is not random: actives were taken first. Their share in the collection is about 3.3%.
PfM18AAP inh-1: blocks P. falciparum M18 aspartyl aminopeptidase; inhibition, % at 7.35 µM; recombinant PfM18AAP, H-Glu-NHMec fluorogenic cleavage; hit rate 1.2% among 290,000;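 active = inhibition above the campaign mean inhibition over all tested compounds plus 3 SD, cut at about 28% in these data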
UHRF1 MBD2 ctr: human UHRF1 methylated DNA binding inhibitors; Q96T88; UHRF1 binding to methylated oligo, TR-FRET; inhibition, % at 4.4 µM; hit rate 0.75% among 370,000; in the data active = inhibition above about 21%;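 note: UHRF1 SRA domain binding a hemimethylated CpG hairpin DNA probe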
PfG6PD inh: PfG6PD (Plasmodium falciparum) enzyme inhibition; AID 504690; hit rate 0.78% among 350,000; PfGluPho enzyme, NADPH resazurin-diaphorase fluorescence; inhibition, % at 20 µM;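 active = inhibition reaching at least a set limit at 20 µM in the primary screen, cut at about 59% in these data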
PRMT1 inh: PRMT1 (human) inhibition, primary screen; inhibition, % at 2.79 µM; Q99873; AID 652257; recombinant PRMT1, activity-based probe fluorescence polarization; hit rate 1.3% among 370,000;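 active = inhibition above about 21% made by adding two undisclosed values, limit read from the data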
MBD2 inh: MBD2-methylated oligo binding inhibition. AID 686964. hit rate 0.31% among 370,000. inhibition, % at 4.4 µM. Q9UBB5. TR-FRET, MBD2 binding to methylated oligonucleotide; in the data active = inhibition above about 13%
Target sequence (Q9UBB5 whole entry, looked up): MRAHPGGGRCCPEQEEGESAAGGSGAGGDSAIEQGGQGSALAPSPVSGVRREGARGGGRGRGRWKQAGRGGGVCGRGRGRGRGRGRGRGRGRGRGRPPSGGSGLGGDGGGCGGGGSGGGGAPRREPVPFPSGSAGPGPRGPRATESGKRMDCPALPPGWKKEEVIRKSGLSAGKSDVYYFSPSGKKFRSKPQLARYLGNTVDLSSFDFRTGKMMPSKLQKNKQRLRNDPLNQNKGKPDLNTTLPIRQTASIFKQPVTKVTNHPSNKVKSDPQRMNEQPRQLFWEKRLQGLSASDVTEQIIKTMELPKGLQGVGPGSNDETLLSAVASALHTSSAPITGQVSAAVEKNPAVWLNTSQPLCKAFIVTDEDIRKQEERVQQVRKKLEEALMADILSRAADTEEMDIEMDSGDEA
PfM18AAP inh-2: PfM18AAP inhibition, confirmation; shares compounds with PfM18AAP inh-1; recombinant PfM18AAP, H-Glu-NHMec fluorogenic cleavage; inhibition, % at 7.35 µM; hit rate 28% among 2,400;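 active = mean inhibition over replicate wells above the hit cutoff set for the earlier primary screen, cut at about 29% in these data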
CTSL1 confirm: counter-screen for PFM18AAP inhibitors: confirmation of human cathepsin L inhibitors; 2,400 tested, under 10 active; inhibition, % at 5.96 µM; shares compounds with PfM18AAP inh-1; purified cathepsin L1, Z-Leu-Arg-MCA fluorescence; AID 2178;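 active = average inhibition across replicates above the hit cutoff set in the earlier primary screen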
Hits are given with their value; 0 = inactive; - = no result shown.

SMILES	PfM18AAP inh-1	UHRF1 MBD2 ctr	PfG6PD inh	PRMT1 inh	MBD2 inh	PfM18AAP inh-2	CTSL1 confirm
O=C(Nc1ccc([N+](=O)[O-])cc1)Nn1cnnc1	81	0	0	0	0	72	0
O=c1[nH]cnc2[nH]ncc12	49	0	0	0	0	0	0
O=C(c1ccccc1)c1c[nH]c(C(=O)NNc2cccc(Cl)n2)c1	52	0	0	0	0	31	0
COc1cc(OC)c(C2C(C#N)=C(N)Oc3cc(C)n(CCCN4CCOCC4)c(=O)c32)cc1OC (stereo not drawn)	0	0	0	0	0	-	-
COc1cccc(-n2c(CCn3nc(C)c([N+](=O)[O-])c3C)n[nH]c2=S)c1	32	0	0	0	0	0	0
CCOC(=O)c1c(NC(=O)CSc2ncn[nH]2)sc(C)c1C	48	0	0	0	0	0	0
Cc1cc(NO)nc(-c2ccc(Br)cc2)n1	56	0	0	0	0	32	0
O=C(N/N=C/c1cccnc1)c1cc(O)c(O)c(O)c1	40	0	0	0	0	0	0
COc1ccc(CN2C[C@H](COCc3ccccc3)Oc3cccc(F)c3S2(=O)=O)cc1	-	0	-	0	0	-	-
Cc1ccc(S(=O)(=O)N2[C@@H](Cc3ccccc3)CO[C@H]2CC(=O)c2ccccc2)cc1	-	0	-	0	0	-	-
N#C/C(=C\c1ccc(N2CCOCC2)o1)c1ccccc1	0	0	0	0	0	-	-
O=C(NCc1ccccc1)Nc1ccccc1C(=O)N1CCCC1	-	0	-	0	0	-	-
Cc1cc(-c2n[nH]c(=S)n2N=Cc2ccc(OCc3ccccc3)cc2)n[nH]1	-	0	-	0	0	-	-
COc1ccc(C2=NOC(C(=O)Nc3c(C)n(C)n(-c4ccccc4)c3=O)C2)cc1 (stereo not drawn)	0	0	0	0	0	-	-
O=C(CSc1nc2[nH]ncc2c(=O)[nH]1)N1CCCCC1	34	0	0	0	0	0	0
CCOC(=O)[C@]12CCCCC/C=C\1N(CCc1ccc(Cl)cc1)C(=O)[C@H]2CC(=O)NCC1CCCCC1	-	0	-	0	0	-	-
O=C(/C=C/c1cccc(Cl)c1)c1nc2ccccc2[nH]1	32.4	0	0	0	0	0	0
C=CCn1c(SCC(=O)c2ccc(O)c(O)c2)nnc1-c1cccnc1	54.0	25.0	0	0	0	0	0
Cc1ccc(-c2cc(C(=O)OCC(=O)N(C)C3CCS(=O)(=O)C3)c3ccccc3n2)o1 (stereo not drawn)	0	0	0	0	0	-	-
O=C(Nc1ccccc1)OCCN1CCOCC1	-	0	0	0	0	-	-
Cc1cccc(-n2c(C)n[nH]c2=S)c1	0	0	0	0	0	-	-
CCn1c(SCC(=O)c2c(N)n(C3CC3)c(=O)[nH]c2=O)nnc1-c1ccccc1OC	-	0	0	0	0	-	-
NS(=O)(=O)c1ccc(CCNC(=O)c2cccc3ccccc23)cc1	0	0	0	0	0	-	-
Cc1ccc(NC(=O)c2ncn[nH]2)cc1	0	0	0	0	0	-	-
CCN(C(=S)Nc1cccnc1)c1ccccc1	0	0	0	0	0	-	-
SMILES	PfM18AAP inh-1	UHRF1 MBD2 ctr	PfG6PD inh	PRMT1 inh	MBD2 inh	PfM18AAP inh-2	CTSL1 confirm
CCNc1nc(=S)nc(NCc2ccccc2)[nH]1	0	0	-	0	0	-	-
COc1ccc(Cc2nnc(N/N=C/c3ccc(O)cc3O)[nH]c2=O)cc1OC	39	0	0	0	0	46	0
Oc1c(C(c2ccc(F)cc2)N2CCc3ccccc3C2)sc2ncnn12 (stereo not drawn)	53	0	0	0	0	0	0
COc1cccc(CN(C)C(=O)c2ccc(S(=O)(=O)Nc3ccccc3C)cc2)c1OC	-	0	0	0	0	-	-
Cc1ccc(C(c2sc3ncnn3c2O)N2CCCCC2)cc1 (stereo not drawn)	47	0	0	0	0	0	0
Cc1cccc(-c2nnc(SCC(=O)Nc3ccc(OCc4ccccc4)cc3)n2Cc2ccco2)c1	-	0	-	0	0	-	-
CC(=O)c1ccc(NC(=O)CC2Nc3cccc4cccc(c34)NC2=O)cc1 (stereo not drawn)	29	0	0	0	0	-	-
Cc1nc(-c2ccc(O)c(O)c2)cs1	94	0	0	0	0	87	0
O=C1/C(=C\c2ccc(O)c(O)c2)C(c2ccccc2)=NN1c1ccccc1	49	0	0	0	0	36	0
C=CCn1c(SCC(=O)c2ccc(O)c(O)c2)nnc1-c1cccc(Cl)c1	-	0	0	0	0	-	-
O=C(NCc1ccccn1)C(=O)N/N=C/c1ccc2c(c1)OCO2	37	0	0	0	0	0	0
Cc1ccc(-n2cccc2/C=N/n2cnnc2)cc1Cl	39.3	0	0	0	0	0	0
C=CCn1c(-c2sccc2C)n[nH]c1=S	32	0	0	0	0	0	0
Cc1snc2sc(C(=O)c3ccc(F)cc3)c(N)c12	41.1	0	0	0	0	0	0
CNC(=S)NNC(=O)c1sccc1OCc1ccc(Cl)cc1Cl	0	0	0	0	0	-	-
CC1=CC(C)(C)N(C(=O)CSc2ncn[nH]2)c2ccccc21	54.4	0	0	0	0	0	0
N#CCC(=O)NN=C1CCCCCCCCCCC1	54	0	0	0	0	0	0
CCC[C@H]1[C@@H](OC(=O)NC2CCC2)CC[C@@]23CCCN2C(=O)CCC[C@@H]13	-	0	-	0	0	-	-
O=c1c(OC2OC(CO)C(O)C(O)C2O)c(-c2ccc(O)c(O)c2)oc2cc(O)cc(O)c12 (stereo not drawn)	62	0	0	0	0	46	0
CN(C)c1ccc(/C=N/Nc2ccc(-n3ccnc3)nn2)cc1	34	0	0	0	0	0	0
COc1ccc(S(=O)(=O)Nc2ccc(O)c(Sc3ncn[nH]3)c2)cc1	54	0	0	0	0	40	0
CC(=O)NC(c1ccco1)c1ccc2cccnc2c1O (stereo not drawn)	47.8	-	0	-	-	0	0
COC(=O)c1cccc(Cn2ccc3ccc(-c4ccc5ccn(C(=O)c6ccccc6)c5c4)cc32)c1	-	0	-	0	0	-	-
CCCN(C)C1CN(Cc2cn(Cc3ccc(Cl)cc3)nn2)S(=O)(=O)C1 (stereo not drawn)	-	0	-	0	0	-	-
N#Cc1ccc(NC(=O)CSc2nc3[nH]c(=O)cc(O)c3s2)cc1	-	0	0	0	0	-	-
SMILES	PfM18AAP inh-1	UHRF1 MBD2 ctr	PfG6PD inh	PRMT1 inh	MBD2 inh	PfM18AAP inh-2	CTSL1 confirm
CCC(C)(C)n1nnnc1CN(Cc1cc2cc(OC)c(OC)cc2[nH]c1=O)C1CCCC1	33	0	0	0	0	0	0
CS(=O)(=O)c1ccc2c(c1)sc1nc(=O)c(/C=C3/C=CC(=O)C(O)=C3)c(N)n12	58	0	0	0	0	62	0
COc1cc(/C=C2\S/C(=N/S(=O)(=O)Cc3ccccc3)NC2=O)c([N+](=O)[O-])cc1OC	0	0	0	0	0	-	-
COC(=O)C[C@H]1CC[C@@H]2[C@H](COc3ccc(NS(C)(=O)=O)cc3C(=O)N2C)O1	-	0	-	0	0	-	-
O=C(NCCc1ccccc1F)c1cc2ccccn2n1	-	0	-	0	0	-	-
CCOC(=O)N1CCN(C(=O)C[C@H]2C[C@@]3(C(=O)OC)C(=C[C@H](C(C)(C)C)O[C@@H]3C)N(Cc3ccc4c(c3)OCO4)C2=O)CC1	-	0	-	0	0	-	-
COc1cccc(C(=O)NCc2nnc(SCC(=O)Nc3nccs3)n2-c2ccccc2)c1	0	95	0	0	0	-	-
COc1cccc(C(=O)/C=C/Nc2cc(C)ccc2O)c1	68.5	0	0	0	0	0	0
